Assay results published in PubChem BioAssay (NCATS).
Records with an inconclusive call do not appear. Activity calls are given as the source filed them. Unless noted, calls follow the shape of the dose curve; as a rule, active = well fitted curve in the direction sought with a large enough effect; inconclusive = small, poorly fitted or top-dose-only effect, or another doubt; inactive = no such curve, though single readings can be large; an effect the other way counts as inactive or inconclusive.

Tests used:
[1] = biological target: Lysosomal acid glucosylceramidase (Homo sapiens) (UniProt P04062); test: Glucocerebrosidase-p2 (AID 348; in the data active = potency below about 10 µM; also: potency is read from the fitted curve at half-maximal effect); conditions: purified GBA, blue fluorogenic substrate, 40 min
In short: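 Compounds titrated from 0.6 nM upwards against 0.2 nM enzyme in pH 5.9 citric acid/KH2PO4, taurocholate, tween-20; blue fluorogenic substrate 80 uM, 40 min room temperature, stopped and read Ex 365/Em 440 for AC50.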

[2] = AP1 Signaling Pathway (AID 357; active = well fitted curve in either direction with a large enough effect, not every such curve was filed as active; also: % is scaled to controls: 0 for no effect and ±100 for the full control effect); conditions: ME-180 AP-1-bla reporter, EGF-induced, beta-lactamase ratio, 5 h; at 7.69 µM (top of the series) unless noted
In short: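 AP-1-bla ME-180 cells with beta-lactamase reporter under AP-1 response element, stimulated with EC50 EGF; compounds titrated, 5 hours at 37 degrees Celsius. CCF4 read at 460/530 nm ratio; positive and negative modulators judged by AC50.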

[3] = biological target: Glucocorticoid receptor (Homo sapiens) (UniProt P04150); test: GR-GFP Redistribution (AID 450;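 active = compounds whose dose series gives a full or clear partial fitted curve of increased nuclear translocation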; also: potency is read from the fitted curve at half-maximal effect); conditions: U2OS GR-GFP nuclear translocation, laser cytometry, 2 h
[4] = biological target: Glucocorticoid receptor (Homo sapiens) (UniProt P04150); test: GR-EFC Redistribution (AID 451; calls by dose curve; also: potency is read from the fitted curve at half-maximal effect); conditions: CHO-K1 GR-EFC translocation, beta-gal luminescence, 2 h
In short: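 CHO-K1 cells stably expressing nuclear-localized β-gal enzyme acceptor and GR fused C-terminally to the enzyme donor fragment; ligand-driven nuclear translocation restores β-gal by complementation. Compounds titrated up to 46 uM final, 2 h at 37 °C; luminescence read.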

[5] = biological target: Mitogen-activated protein kinase 10 (Mus musculus) (UniProt Q61831); test: JNK3 AlphaScreen Assay (AID 530; active = well fitted curve in either direction with a large enough effect, not every such curve was filed as active;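 also: kinase came from lysate of stimulated human HepG2 cells; signal reports phosphorylation of biotinylated GST-cJun 1-79 at Ser73 with 10 µM ATP; % is scaled to controls: 0 for no effect and ±100 for the full control effect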); conditions: JNK3 lysate, c-Jun phosphorylation; series mostly up to 57.1 µM
In short: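 Inhibitors reduce antibody binding to phosphorylated biotin-cJun, lowering AlphaScreen luminescence. Lysates from HepG2 cells pre-activated by IL-1beta plus TNF-alpha supplied JNK3; compounds were titrated.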

[6] = qHTS Assay for Lipid Storage Modulators (AID 1519; calls by dose curve); conditions: Drosophila S3 cells, BODIPY lipid droplet/cell ratio, laser cytometry, cells loaded with oleic acid; for activity change, negative = inhibition: at 57.5 µM (top of the series)
In short: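 Cells seeded at 5,000 per well were treated with compounds over a concentration series and loaded with oleic acid (400 uM, as added). Lipid droplet fluorescence (488 nm excitation, 500-530 nm channel) was read by laser-scanning cytometry and normalized to 20 uM Triacsin C.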

[7] = biological target: Dual specificity protein kinase CLK4 (Homo sapiens) (UniProt Q9HAZ1); test: qHTS Assay for Inhibitors of CDC-like Kinase 4 (Kinase-Glo Assay) (AID 1770); conditions: recombinant Clk4, Kinase-Glo ATP depletion luminescence; series mostly up to 66.7 µM; also: nearly all actives have a fitted effect of over 65% in size; also: potency is read from the fitted curve at half-maximal effect
In short: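 Readout: Kinase-Glo luminescence from ATP left after a 4.5 h room-temperature reaction of 25 nM Clk4 with 100 uM RS peptide and 1 uM ATP (final). Buffer: 25 mM Tris pH 7.5, 10 mM MgCl2.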

[8] = biological target: Dual specificity protein kinase CLK4 (Homo sapiens) (UniProt Q9HAZ1); test: qHTS Assay for Inhibitors of CDC-like Kinase 4 (ADP-Glo Assay) (AID 1771); conditions: recombinant CLK4, ADP-Glo luminescence; series mostly up to 80 µM; also: nearly all actives have a fitted effect of over 70% in size; also: potency is read from the fitted curve at half-maximal effect
In short: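 25 nM Clk4 with 100 uM RS repeat peptide and 1 uM ATP (final) in buffer with 2 mM MgCl2, 0.5 mM EGTA, 2.5 mM DTT, 0.01% Triton X-100; 1 h at room temperature; ADP-Glo luminescence for ADP formed.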

[9] = biological target: Dual specificity protein kinase CLK4 (Homo sapiens) (UniProt Q9HAZ1); test: qHTS Assay for Inhibitors of CDC-like Kinase 4 (ADP-FP Assay) (AID 1795); conditions: Transcreener ADP fluorescence polarization; series mostly up to 50 µM; also: nearly all actives have a fitted effect of over 60% in size; also: potency is read from the fitted curve at half-maximal effect
In short: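 FP readout: Orange Transcreener ADP2 tracer (4 nM) plus ADP antibody, read after 30 min at room temperature. Kinase step: 6.25 nM Clk4, 100 uM RS peptide, 1 uM ATP, pH 7.5, 1 h.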

[10] = biological target: Ubiquitin carboxyl-terminal hydrolase 1 (Homo sapiens) (UniProt O94782); test: Inhibitors of USP1/UAF1: Pilot qHTS (AID 504865); conditions: purified USP1/UAF1, Ub-rhodamine cleavage fluorescence; series mostly up to 54.9 µM;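 also: rhodamine fluorescence freed from ubiquitin-rhodamine substrate followed over time; top concentration of the series differs between compounds; % is scaled to controls: 0 for no effect and ±100 for the full control effect; nearly all actives have a fitted effect of over 35% in size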
In short: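 1nM USP1/UAF1 + cpd, 15 min RT; start w/ Ub-Rho 150nM final; kinetic FL 480/540 nm, 6 reads q60 s. Buffer 50mM HEPES pH 7.8, 0.5mM EDTA, 1mM TCEP, 0.01% Tween-20, 0.1 mg/ml BSA.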

[11] = Primary qHTS for small molecule stabilizers of the endoplasmic reticulum resident proteome: Secreted ER Calcium Modulated Protein (SERCaMP) assay (AID 1508630); conditions: SH-SY5Y GLuc-SERCaMP (Gaussia luciferase released on ER calcium loss) secretion, thapsigargin, luminescence; series mostly up to 38.4 µM; also: % is scaled to controls: 0 for no effect and ±100 for the full control effect
In short: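 GLuc-SERCaMP-expressing SH-SY5Y cells, pretreated 16 h with compound, are challenged with thapsigargin to empty ER calcium stores; after 4 h, coelenterazine is added directly to the medium and luminescence is imaged.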

[12] = NFAT Signaling Pathway (AID 444; active = well fitted curve in either direction with a large enough effect, not every such curve was filed as active;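 also: carbachol stimulus at about its EC50 of 1 µM final; % is scaled to controls: 0 for no effect and ±100 for the full control effect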); conditions: Jurkat NFAT-bla M1, carbachol, beta-lactamase ratio, 5 h; at 7.69 µM (top of the series) unless noted
In short: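 Jurkat cells carrying an NFAT-driven β-lactamase reporter and co-transfected muscarinic M1 receptor were treated with compound plus carbachol (1 uM final, an EC50 level) for 5 h at 37 °C. CCF4 loading followed for 1 h at RT; 460/530 nm ratio gave %activity.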

[13] = Stat Signaling Pathway (AID 446; active = well fitted curve in either direction with a large enough effect, not every such curve was filed as active); conditions: ME-180 SIE beta-lactamase reporter, IL-6 stimulated, 5 h; at 7.69 µM (top of the series) unless noted
In short: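 Screening format detects activators and inhibitors alike: ME-180 SIE-bla cells stimulated at 40 pM IL-6 for 5 hrs with compound, then dual-emission beta-lactamase read at 405 nm excitation.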

[14] = biological target: 3',5'-cyclic-AMP phosphodiesterase 4B (Homo sapiens) (UniProt Q07343); test: qHTS Assay for Inhibitors of PDE-IV (AID 607; active = well fitted activation curve with a large enough effect in the main read-out, with a control signal flat, not every such curve was filed as active; also: % of control where 0% means no effect); conditions: HEK293 ACTOne CNG channel cells, membrane potential fluorescence; series mostly up to 22.9 µM
In short: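 The readout is membrane depolarisation from a cAMP-sensing CNG channel, detected with a potential dye at ex 535/em 590. Cells were HEK293-derived (endogenous PDE-IV) at 1000 cells/well, titrated up to 22.9 uM final.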

[15] = biological target: Cytochrome P450 3A4 (Homo sapiens) (UniProt P08684); test: qHTS Assay for Inhibitors and Substrates of Cytochrome P450 3A4 (AID 884); conditions: recombinant CYP3A4, Luciferin-PPXE luminescence; series mostly up to 57.1 µM; also: potency is read from the fitted curve at half-maximal effect; nearly all actives have a fitted effect of over 50% in size
In short: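 20 nM human CYP3A4 with 25 uM Luciferin-PPXE (at KM) in 200 mM KPO4, preincubated 10 min with compound; NADPH regeneration started a 60 min RT reaction. Luciferin detected by luminescence, normalized to 57 uM ketoconazole as full inhibition.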

[16] = biological target: Cytochrome P450 3A4 (Homo sapiens) (UniProt P08684); test: qHTS Assay for Activators of Cytochrome P450 3A4 (AID 885); conditions: recombinant CYP3A4, Luciferin-PPXE luminescence, 60 min; series mostly up to 57.1 µM; also: nearly all actives have a fitted effect of over 65% in size
In short: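 Steps: enzyme/substrate mix dispensed; compound added, 10 min RT; NADPH regeneration solution added, 60 min RT; luciferin detection buffer stops reaction; 20 min later luminescence measured.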

[17] = qHTS Assay for Identification of Small Molecule Agonists for Hypoxia Response Element Signaling Pathway (AID 914; active = well fitted activation curve with a large enough effect in the signal ratio, with a control signal flat, not every such curve was filed as active; the % refers to the signal ratio; also: potency is read from the fitted curve at half-maximal effect); conditions: ME-180 (cervical carcinoma) HRE-bla reporter, beta-lactamase ratio, CoCl2, 17 h; activation: stronger effect = higher value
In short: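 HRE-bla ME-180 cells, overnight plating in Opti-MEM with 0.5% dialyzed FBS; cpd titration + EC50 CoCl2, 17 h, 37 degrees Celsius; CCF4 2.5 h RT; 460/530 nm ratio; AC50.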

[18] = biological target: Cytochrome P450 1A2 (Homo sapiens) (UniProt P05177); test: p450-cyp1a2 (AID 410; calls by dose curve; also: potency is read from the fitted curve at half-maximal effect); conditions: recombinant CYP1A2, luciferin-ME demethylation, luminescence; series mostly up to 57 µM
In short: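 20nM CYP1A2 with 100uM Luciferin-ME (at Km) in 100mM KPO4; compound preincubated 10 min, NADPH regeneration added, 60 min at room temperature. Luciferin quantified by luminescence after detection reagent; normalized to 57 uM furafylline.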

[19] = measured here: cell count channel max response
[20] = measured here: lipid channel max response

Chain of Lysosomal acid glucosylceramidase (Homo sapiens) (P04062 whole entry, looked up): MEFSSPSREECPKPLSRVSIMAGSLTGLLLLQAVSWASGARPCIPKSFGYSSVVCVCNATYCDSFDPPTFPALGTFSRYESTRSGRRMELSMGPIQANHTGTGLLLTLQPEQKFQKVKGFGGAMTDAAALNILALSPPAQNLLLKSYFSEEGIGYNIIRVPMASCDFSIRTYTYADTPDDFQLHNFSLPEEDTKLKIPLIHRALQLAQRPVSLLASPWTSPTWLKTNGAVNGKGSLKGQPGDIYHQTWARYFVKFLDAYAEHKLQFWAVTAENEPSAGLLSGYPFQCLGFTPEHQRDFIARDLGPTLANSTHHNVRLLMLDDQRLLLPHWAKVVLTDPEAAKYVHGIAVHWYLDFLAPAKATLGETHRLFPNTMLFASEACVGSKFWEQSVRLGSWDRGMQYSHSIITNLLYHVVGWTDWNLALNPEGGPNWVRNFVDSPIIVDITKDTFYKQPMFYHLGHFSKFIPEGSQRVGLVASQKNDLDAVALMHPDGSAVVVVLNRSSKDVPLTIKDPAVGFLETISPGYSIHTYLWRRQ
Chain of 3',5'-cyclic-AMP phosphodiesterase 4B (Homo sapiens) (Q07343 whole entry, looked up): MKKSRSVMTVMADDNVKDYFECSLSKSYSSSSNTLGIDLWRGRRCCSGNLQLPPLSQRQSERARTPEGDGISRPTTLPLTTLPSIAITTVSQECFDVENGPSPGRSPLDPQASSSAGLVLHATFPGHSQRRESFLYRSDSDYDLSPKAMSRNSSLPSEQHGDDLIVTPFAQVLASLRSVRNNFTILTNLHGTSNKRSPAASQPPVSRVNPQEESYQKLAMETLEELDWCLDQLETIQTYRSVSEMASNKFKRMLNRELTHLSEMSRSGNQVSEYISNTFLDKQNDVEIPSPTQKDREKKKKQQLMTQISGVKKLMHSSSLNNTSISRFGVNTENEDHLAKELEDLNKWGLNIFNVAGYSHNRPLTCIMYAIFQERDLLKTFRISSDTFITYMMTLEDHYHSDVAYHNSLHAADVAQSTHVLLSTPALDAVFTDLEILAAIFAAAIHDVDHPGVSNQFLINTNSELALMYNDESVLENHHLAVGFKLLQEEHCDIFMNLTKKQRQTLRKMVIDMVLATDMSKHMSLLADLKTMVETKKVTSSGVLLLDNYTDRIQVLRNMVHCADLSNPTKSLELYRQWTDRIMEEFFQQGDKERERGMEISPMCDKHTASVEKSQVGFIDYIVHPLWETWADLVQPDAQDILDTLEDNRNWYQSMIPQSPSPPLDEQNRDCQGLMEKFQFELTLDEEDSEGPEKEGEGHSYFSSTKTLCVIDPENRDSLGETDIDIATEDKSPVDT
Chain of Cytochrome P450 3A4 (Homo sapiens) (P08684 whole entry, looked up): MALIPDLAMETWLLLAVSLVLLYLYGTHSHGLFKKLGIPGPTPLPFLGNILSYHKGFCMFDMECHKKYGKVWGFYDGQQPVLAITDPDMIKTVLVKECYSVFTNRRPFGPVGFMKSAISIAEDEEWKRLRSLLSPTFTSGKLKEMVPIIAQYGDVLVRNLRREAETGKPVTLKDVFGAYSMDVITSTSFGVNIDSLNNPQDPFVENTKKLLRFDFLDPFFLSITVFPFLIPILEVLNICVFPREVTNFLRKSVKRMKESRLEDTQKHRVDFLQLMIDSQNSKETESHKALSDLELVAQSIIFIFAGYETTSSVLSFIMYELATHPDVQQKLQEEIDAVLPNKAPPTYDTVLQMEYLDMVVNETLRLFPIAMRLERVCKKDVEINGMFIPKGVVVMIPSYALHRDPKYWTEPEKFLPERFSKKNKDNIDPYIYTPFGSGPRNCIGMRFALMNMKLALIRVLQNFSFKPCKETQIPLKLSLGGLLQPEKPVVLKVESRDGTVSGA
Chain of Ubiquitin carboxyl-terminal hydrolase 1 (Homo sapiens) (O94782 whole entry, looked up): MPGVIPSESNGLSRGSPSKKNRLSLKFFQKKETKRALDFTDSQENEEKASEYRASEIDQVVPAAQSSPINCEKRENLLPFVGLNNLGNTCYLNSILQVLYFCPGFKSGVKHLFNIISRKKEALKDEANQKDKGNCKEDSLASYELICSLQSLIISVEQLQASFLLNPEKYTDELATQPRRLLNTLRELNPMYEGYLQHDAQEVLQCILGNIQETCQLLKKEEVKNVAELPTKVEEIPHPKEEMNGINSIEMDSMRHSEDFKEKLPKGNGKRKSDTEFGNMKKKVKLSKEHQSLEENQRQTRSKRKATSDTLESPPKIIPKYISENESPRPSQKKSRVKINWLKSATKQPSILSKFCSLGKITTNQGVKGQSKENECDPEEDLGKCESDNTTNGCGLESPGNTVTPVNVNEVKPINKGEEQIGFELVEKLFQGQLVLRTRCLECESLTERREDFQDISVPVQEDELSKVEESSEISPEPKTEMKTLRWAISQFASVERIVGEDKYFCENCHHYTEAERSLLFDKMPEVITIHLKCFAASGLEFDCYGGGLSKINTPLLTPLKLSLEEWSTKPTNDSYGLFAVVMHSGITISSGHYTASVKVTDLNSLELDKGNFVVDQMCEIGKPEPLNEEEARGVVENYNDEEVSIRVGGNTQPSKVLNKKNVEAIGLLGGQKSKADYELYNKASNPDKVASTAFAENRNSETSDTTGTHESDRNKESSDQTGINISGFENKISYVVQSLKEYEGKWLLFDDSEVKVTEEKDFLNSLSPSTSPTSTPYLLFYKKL
Chain of Dual specificity protein kinase CLK4 (Homo sapiens) (Q9HAZ1 whole entry, looked up): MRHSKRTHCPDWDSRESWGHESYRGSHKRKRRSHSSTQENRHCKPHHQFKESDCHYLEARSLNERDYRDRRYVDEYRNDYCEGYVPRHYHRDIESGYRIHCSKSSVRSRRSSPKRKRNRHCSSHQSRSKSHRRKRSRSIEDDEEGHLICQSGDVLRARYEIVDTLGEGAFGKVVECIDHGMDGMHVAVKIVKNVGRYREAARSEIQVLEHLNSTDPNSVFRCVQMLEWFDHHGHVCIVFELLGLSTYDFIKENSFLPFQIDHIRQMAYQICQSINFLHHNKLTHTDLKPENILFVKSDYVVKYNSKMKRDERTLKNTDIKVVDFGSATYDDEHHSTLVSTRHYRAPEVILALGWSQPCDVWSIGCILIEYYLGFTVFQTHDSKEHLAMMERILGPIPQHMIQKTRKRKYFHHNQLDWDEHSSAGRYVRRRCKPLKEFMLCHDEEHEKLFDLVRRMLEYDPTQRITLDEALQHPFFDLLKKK
Chain of Glucocorticoid receptor (Homo sapiens) (P04150 whole entry, looked up, the tested form may be a part): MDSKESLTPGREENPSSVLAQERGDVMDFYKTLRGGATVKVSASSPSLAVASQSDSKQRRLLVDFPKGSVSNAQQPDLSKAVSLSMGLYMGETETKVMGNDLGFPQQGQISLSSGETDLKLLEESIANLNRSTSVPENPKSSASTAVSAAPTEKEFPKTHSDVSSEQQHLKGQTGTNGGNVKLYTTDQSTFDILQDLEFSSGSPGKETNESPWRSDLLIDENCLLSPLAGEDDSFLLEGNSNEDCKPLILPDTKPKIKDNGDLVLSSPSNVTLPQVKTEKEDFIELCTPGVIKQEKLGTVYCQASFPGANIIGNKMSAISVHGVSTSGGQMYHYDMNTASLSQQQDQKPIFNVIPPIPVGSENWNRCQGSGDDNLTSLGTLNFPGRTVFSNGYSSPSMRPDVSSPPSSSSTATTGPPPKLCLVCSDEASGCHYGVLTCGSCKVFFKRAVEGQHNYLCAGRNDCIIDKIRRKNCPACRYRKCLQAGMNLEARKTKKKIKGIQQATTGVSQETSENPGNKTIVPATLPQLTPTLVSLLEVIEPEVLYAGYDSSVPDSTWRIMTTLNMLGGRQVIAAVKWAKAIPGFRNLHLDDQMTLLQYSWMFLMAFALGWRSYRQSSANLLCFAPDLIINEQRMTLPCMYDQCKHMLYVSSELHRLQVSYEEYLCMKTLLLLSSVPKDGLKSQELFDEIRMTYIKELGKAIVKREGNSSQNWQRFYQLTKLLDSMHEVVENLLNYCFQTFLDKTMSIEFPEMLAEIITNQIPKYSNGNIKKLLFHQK
Chain of Cytochrome P450 1A2 (Homo sapiens) (P05177 whole entry, looked up): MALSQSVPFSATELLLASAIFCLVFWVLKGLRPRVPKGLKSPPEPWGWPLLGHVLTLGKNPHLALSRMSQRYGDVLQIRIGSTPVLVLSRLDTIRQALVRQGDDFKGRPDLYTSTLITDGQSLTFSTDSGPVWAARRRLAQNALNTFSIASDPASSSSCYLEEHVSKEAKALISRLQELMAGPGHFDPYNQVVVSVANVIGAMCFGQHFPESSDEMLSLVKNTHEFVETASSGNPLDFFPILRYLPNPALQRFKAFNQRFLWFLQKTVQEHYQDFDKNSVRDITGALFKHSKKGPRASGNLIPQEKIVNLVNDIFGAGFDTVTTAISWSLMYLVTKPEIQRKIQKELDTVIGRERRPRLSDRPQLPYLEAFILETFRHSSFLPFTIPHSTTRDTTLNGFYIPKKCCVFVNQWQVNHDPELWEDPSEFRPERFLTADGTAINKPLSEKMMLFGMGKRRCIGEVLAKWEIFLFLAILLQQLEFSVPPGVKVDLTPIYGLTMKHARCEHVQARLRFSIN

CCNc1ncc2nc(-c3ccccc3)c(=O)n(C[C@H]3CCCO3)c2n1
-10%: max response [6, 20]
inactive: Potency [1] > 11.4 µM | activity change, negative = inhibition [2] 0.0155% | Potency [3] > 9.22 µM | Potency [4] > 46 µM | outcome [5] | activity change, negative = inhibition [6] -15.5% | Potency [7] | Potency [8] | Potency [9] | Potency [10] | Potency [11]
3.11%: max response [6, 19]

Cc1noc(C)c1-c1cncnc1NCc1cccnc1
5.44%: max response [6, 20]
inactive: Potency [1] > 11.4 µM | activity change, negative = inhibition [2] 1.35% | activity change, negative = inhibition [12] 4.9% | activity, negative = inhibition [13] 14.8% | Potency [4] > 46 µM | outcome [5] | Potency [14] | Potency [16] | activity change, negative = inhibition [6] 2.36% | Potency [7] | Potency [8] | Potency [9] | Potency [10] | Potency [11]
4.31%: max response [6, 19]
active: Potency [15] 3.16 µM

COc1ccc(-n2c(=O)c(-c3ccc(F)cc3)nc3cnc(N4CCOCC4)nc32)cc1
inactive: Potency [1] > 11.4 µM | activity change, negative = inhibition [12] 12.6% | Potency [3] > 9.22 µM | Potency [4] > 46 µM | outcome [5] | Potency [14] | activity change, negative = inhibition [6] 4.12% | Potency [7] | Potency [8] | Potency [9] | Potency [10] | Potency [11]
active: Potency [17] 3.16 µM
4.35%: max response [6, 20]
3.3%: max response [6, 19]

COc1cccc(Nc2ncc3nc(-c4ccc(Cl)cc4)c(=O)n(C4CC4)c3n2)c1
inactive: Potency [1] > 11.4 µM | activity change, negative = inhibition [12] -4.19% | activity, negative = inhibition [13] -10.8% | Potency [3] > 9.22 µM | Potency [4] > 46 µM | outcome [5] | Potency [14] | activity change, negative = inhibition [6] -3.5% | Potency [7] | Potency [8] | Potency [9] | Potency [10] | Potency [11]
-0.959%: max response [6, 19]
-5.52%: max response [6, 20]

c1ccc(CNc2ncnc3ccc(-c4cccnc4)cc23)cc1
9.68%: max response [6, 20]
14%: max response [6, 19]
active: Potency [18] 0.126 µM | Potency [15] 1.26 µM | Potency [7] 3.16 µM | Potency [8] 3.16 µM | Potency [9] 2.24 µM
inactive: Potency [1] > 11.4 µM | activity, negative = inhibition [13] -1.78% | Potency [3] > 46 µM | Potency [4] > 46 µM | outcome [5] | Potency [16] | activity change, negative = inhibition [6] -2.12% | Potency [11]

COc1ccc(-n2c(=O)c(-c3ccc(Cl)cc3)nc3cnc(N4CCNCC4)nc32)cc1
inactive: Potency [1] > 11.4 µM | Potency [4] > 46 µM | Potency [14] | activity change, negative = inhibition [6] 5.55% | Potency [7] | Potency [8] | Potency [9] | Potency [10] | Potency [11]
9.83%: max response [6, 19]
active: Potency [18] 12.6 µM
16.5%: max response [6, 20]

Cc1noc(C)c1-c1cncnc1NCCN1CCOCC1
14.6%: max response [6, 20]
inactive: Potency [1] > 11.4 µM | activity change, negative = inhibition [2] 4.2% | activity change, negative = inhibition [12] -5.64% | activity, negative = inhibition [13] -2.23% | Potency [4] > 46 µM | outcome [5] | Potency [14] | Potency [16] | activity change, negative = inhibition [6] 3.95% | Potency [7] | Potency [8] | Potency [9] | Potency [10] | Potency [11]
active: Potency [15] 6.31 µM
12.2%: max response [6, 19]
